The test system of one assay is DYRK1B. Conditions: n = 1.
The subject of the next assay is DYRK2. Conditions: concentration: 1 μM,replicates: in singlicate; n = 1.
In the next assay the test system is EGFR. Conditions: concentration: 1 μM,replicates: in singlicate; n = 1.
The next assay has as its system EIF2AK1. Conditions: concentration: 1 μM,replicates: in singlicate; n = 1.
In another assay the test system is EPHA1. Conditions: concentration: 1 μM,replicates: in singlicate; n = 1.
Another assay deals with EPHA2. Conditions: concentration: 1 μM,replicates: in singlicate; n = 1.
A further assay concerns EPHA3. The conditions noted are these: concentration: 1 μM,replicates: in singlicate; n = 1.
In another assay the test system is EPHA4. Conditions: concentration: 1 μM,replicates: in singlicate; n = 1.
The next assay has as its system EPHA5. Conditions: concentration: 1 μM,replicates: in singlicate; n = 1.
The next assay deals with EPHA6. Conditions: n = 1.
For another assay, the system named is EPHA7. The conditions noted are these: concentration: 1 μM,replicates: in singlicate; n = 1.
The subject of another assay is EPHA8. The conditions noted are these: concentration: 1 μM,replicates: in singlicate; n = 1.
Another assay relates to EPHB1. The conditions noted are these: concentration: 1 μM,replicates: in singlicate; n = 1.
For the next assay, the system named is EPHB2. The conditions noted are these: concentration: 1 μM,replicates: in singlicate; n = 1.
Another assay relates to EPHB3. Conditions: concentration: 1 μM,replicates: in singlicate; n = 1.
The next assay relates to EPHB4. Conditions: concentration: 1 μM,replicates: in singlicate; n = 1.
The test system of the next assay is EPHB6. Conditions: concentration: 1 μM,replicates: in singlicate; n = 1.
For a further assay, the system named is ERBB2. Conditions: concentration: 1 μM,replicates: in singlicate; n = 1.
The test system of another assay is ERBB3. Conditions: concentration: 1 μM,replicates: in singlicate; n = 1.
Another assay deals with ERBB4. Conditions: concentration: 1 μM,replicates: in singlicate; n = 1.
Where [1] appears, read: concentration: 1 μM,replicates: in singlicate.

Where two headings read alike, the source gives them in different places.
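Further: KINOMEscan kinase panel screen.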

Regarding `FC(F)(F)c1cc(Br)cc(Nc2nccc(-c3cnn4ncccc34)n2)c1` [GW810578], the “%Inh” value with DYRK1B (setting [1]) worked out at 98.3%; with DYRK2, 47%; in the assay on EGFR, 16%; with EIF2AK1, 0%; in the assay with EPHA1, 11%; with EPHA2, 0%. Also, the “%Inh” value in the assay with EPHA3 was determined as 7%; in the assay on EPHA4, 15%; in the assay with EPHA5, 26%; in the assay with EPHA6 (setting [1]), 18%; with EPHA7, 0%; in the assay on EPHA8, 0%. Besides, the “%Inh” value came out at 0% with EPHB1; 9% in the assay with EPHB2; 17% in the assay with EPHB3; 0% in the assay on EPHB4; 48% in the assay with EPHB6; 0% with ERBB2. Further, the “%Inh” value was 1% in the assay with ERBB3 and 0% in the assay on ERBB4.

Regarding `O=C(Nc1cccc(Oc2ccc3nccn3n2)c1)Nc1cccc(C(F)(F)F)c1`, the “%Inh” value came out at 26% in the assay on DYRK1B (setting [1]); 8% with DYRK2; 23% with EGFR; 0% in the assay with EIF2AK1; 21% with EPHA1; 75% in the assay with EPHA2. Also, the “%Inh” value in the assay on EPHA3 was found to be 8%; in the assay on EPHA4, 51%; with EPHA5 it was 11%; in the assay on EPHA6 (setting [1]), 15%; in the assay on EPHA7, 0%; in the assay on EPHA8, 92.6%. Further, the “%Inh” value with EPHB1 came to 3%; in the assay with EPHB2, 39%; in the assay on EPHB3 it was 11%; in the assay with EPHB4 it was 16%; in the assay on EPHB6, 40%; in the assay on ERBB2 it was 22%. Besides, the “%Inh” value is on record as 45% in the assay on ERBB3 and 0% in the assay with ERBB4.

For `N#Cc1cccc(C(=O)NC2CCN(c3ccnc(Nc4ccc(F)cc4)n3)C2)c1` (stereo not shown) [GSK1379708], the “%Inh” value in the assay with DYRK1B (setting [1]) is on record as 0%; in the assay on DYRK2, 0%; in the assay with EGFR, 14%; with EIF2AK1 it was 0%; in the assay on EPHA1 it was 1%; with EPHA2 it was 0%. The “%Inh” value in the assay with EPHA3 came to 0%; in the assay on EPHA4, 0%; in the assay with EPHA5, 0%; in the assay on EPHA6 (setting [1]) it was 2%; with EPHA7, 0%; with EPHA8 it was 0%. Moreover, the “%Inh” value with EPHB1 was found to be 9%; in the assay with EPHB2, 0%; in the assay with EPHB3, 13%; with EPHB4 it was 5%; in the assay on EPHB6, 0%; in the assay on ERBB2, 9%. The results for the “%Inh” value with ERBB3 and in the assay on ERBB4 were 0% and 10%, respectively.

As for `CS(=O)c1ccc(-c2coc3ccc(-c4n[nH]c(=O)o4)cc23)cc1` (stereo not shown), the “%Inh” value with DYRK1B (setting [1]) is 68%; with DYRK2 it was 10%; in the assay with EGFR it was 0%; in the assay with EIF2AK1, 3%; in the assay with EPHA1 it was 0%; in the assay on EPHA2, 0%. For the same compound, the “%Inh” value in the assay with EPHA3, in the assay with EPHA4, in the assay on EPHA5, with EPHA6 (setting [1]), with EPHA7 and with EPHA8 was 0% in each case. Also, the “%Inh” value in the assay on EPHB1 is recorded as 0%; in the assay with EPHB2, 12%; in the assay on EPHB3, 0%; in the assay with EPHB4, 0%; in the assay on EPHB6 it was 25%; with ERBB2, 0%. The “%Inh” value with ERBB3 was determined as 13%; with ERBB4, 5%.

Take `O=C(Nc1ccccc1)c1cccc(Oc2ccc3nccn3n2)c1`: the “%Inh” value in the assay on DYRK1B (setting [1]) was determined as 28%; in the assay with DYRK2 it was 0%; with EGFR it was 3%; in the assay on EIF2AK1 it was 0%; in the assay with EPHA1, 7%; in the assay on EPHA2, 19%. Further, the “%Inh” value amounted to 0% with EPHA3; 4% in the assay on EPHA4; 0% with EPHA5; 2% in the assay with EPHA6 (setting [1]); 0% in the assay with EPHA7; 1% in the assay on EPHA8. Besides, the “%Inh” value in the assay on EPHB1 is 13%; in the assay with EPHB2, 8%; in the assay on EPHB3, 0%; in the assay with EPHB4, 3%; with EPHB6, 64%; in the assay on ERBB2, 0%. The figures for the “%Inh” value in the assay on ERBB3 and in the assay on ERBB4 were 39% and 0%, respectively.

Regarding `CCNCC(Cc1ccccc1)NC(=O)c1cc(Br)c(-c2ccnc3[nH]ccc23)s1.Cl.Cl` (stereo not shown) [GSK1383280], the “%Inh” value came to 53% with DYRK1B (setting [1]); 31% in the assay on DYRK2; 28% with EGFR; 0% in the assay with EIF2AK1; 25% with EPHA1; 24% with EPHA2. The “%Inh” value in the assay with EPHA3 is reported as 45%; with EPHA4, 0%; in the assay with EPHA5, 0%; with EPHA6 (setting [1]) it was 7%; with EPHA7, 9%; in the assay on EPHA8, 26%. Also, the “%Inh” value in the assay with EPHB1 was found to be 7%; in the assay on EPHB2, 0%; in the assay on EPHB3 it was 17%; with EPHB4, 0%; with EPHB6 it was 0%; in the assay on ERBB2, 3%. The “%Inh” value was 0% in the assay with ERBB3 and 22% with ERBB4.

`CCn1c(-c2nonc2N)nc2cncc(CNC3CCNCC3)c21.Cl` [SB-747651]: the “%Inh” value worked out at 12% with DYRK1B (setting [1]); 25% in the assay on DYRK2; 35% in the assay with EGFR; 2% in the assay with EIF2AK1; 6% in the assay with EPHA1; 0% with EPHA2. Also, the “%Inh” value in the assay with EPHA3 came out at 0%; in the assay with EPHA4 it was 9%; in the assay on EPHA5, 0%; in the assay with EPHA6 (setting [1]), 3%; with EPHA7 it was 9%; with EPHA8, 0%. The “%Inh” value with EPHB1 stood at 12%; in the assay with EPHB2, 0%; in the assay on EPHB3, 8%; with EPHB4 it was 0%; in the assay on EPHB6, 0%; in the assay with ERBB2, 21%. Also, the results for the “%Inh” value in the assay on ERBB3 and in the assay on ERBB4 were 8% and 0%, respectively.

As to `COc1cccc(OC)c1C(=O)Nc1cccc(-c2nn3ccccc3c2-c2ccnc(Nc3cccc(F)c3)n2)c1` [GSK361065], the “%Inh” value in the assay with DYRK1B (1 µM) amounted to 24%; in the assay with DYRK2, 0%; in the assay on EGFR it was 91.7%; in the assay with EIF2AK1 it was 0%; in the assay with EPHA1 it was 4%; with EPHA2 it was 11%. Further, the “%Inh” value in the assay with EPHA3 is given as 0%; in the assay with EPHA4, 0%; in the assay on EPHA5 it was 11%; in the assay with EPHA6 (1 µM), 11%; in the assay with EPHA7, 14%; in the assay with EPHA8 it was 17%. For the same compound, the “%Inh” value is listed as 100% in the assay on EPHB1; 0% with EPHB2; 8% with EPHB3; 8% in the assay on EPHB4; 42% with EPHB6; 61% with ERBB2. Further, the “%Inh” value with ERBB3 was 0%; with ERBB4, 84%.

As to `Cl.Cl.NC[C@H](CC1CCCCC1)NC(=O)c1ccc(-c2ccnc3[nH]ccc23)s1` [GSK1581428], the “%Inh” value with DYRK1B (setting [1]) is listed as 27%; in the assay on DYRK2, 80%; in the assay with EGFR it was 28%; in the assay on EIF2AK1, 0%; in the assay on EPHA1, 7%; in the assay on EPHA2, 0%. For the same compound, the “%Inh” value was determined as 17% in the assay on EPHA3; 5% with EPHA4; 0% with EPHA5; 27% in the assay with EPHA6 (setting [1]); 14% with EPHA7; 36% with EPHA8. Further, the “%Inh” value in the assay on EPHB1 was 6%; in the assay with EPHB2 it was 0%; with EPHB3 it was 15%; in the assay with EPHB4, 14%; in the assay with EPHB6 it was 12%; with ERBB2, 22%. In addition, the “%Inh” value in the assay on ERBB3 and in the assay on ERBB4 was 0% each time.

Consider `Cn1ccc2ncnc(Oc3ccc(NC(=O)Nc4ccnc(C(F)(F)F)c4)c(Cl)c3)c21`, for which the “%Inh” value is on record as 53% in the assay on DYRK1B (setting [1]); 0% in the assay with DYRK2; 3% in the assay with EGFR; 0% in the assay on EIF2AK1; 0% in the assay on EPHA1; 0% in the assay on EPHA2. For the same compound, the “%Inh” value with EPHA3 turned out to be 10%; in the assay on EPHA4, 29%; in the assay with EPHA5 it was 0%; in the assay with EPHA6 (setting [1]) it was 80%; in the assay on EPHA7, 6%; in the assay on EPHA8, 14%. Also, the “%Inh” value stood at 5% in the assay on EPHB1; 28% with EPHB2; 25% with EPHB3; 20% in the assay with EPHB4; 36% in the assay with EPHB6; 20% with ERBB2. For the same compound, the “%Inh” value in the assay with ERBB3 and in the assay with ERBB4 was 0% each time.

With `CSc1nccc(-c2c(-c3ccc(F)cc3)ncn2CCCN2CCOCC2)n1.Cl` [SB-217146], the “%Inh” value with DYRK1B (setting [1]) was found to be 12%; in the assay on DYRK2, 12%; in the assay on EGFR, 0%; in the assay on EIF2AK1, 0%; with EPHA1, 0%; in the assay with EPHA2, 0%. Moreover, the “%Inh” value in the assay with EPHA3 is 0%; in the assay with EPHA4, 7%; with EPHA5, 0%; in the assay with EPHA6 (setting [1]) it was 0%; in the assay with EPHA7, 0%; in the assay with EPHA8, 0%. The “%Inh” value is reported as 11% in the assay with EPHB1; 0% in the assay on EPHB2; 0% in the assay on EPHB3; 0% in the assay with EPHB4; 0% in the assay on EPHB6; 7% in the assay with ERBB2. In addition, the “%Inh” value in the assay on ERBB3 and with ERBB4 was 0% throughout.

These data come from paper PMC5540273 (PLoS ONE, 2017).
